Data as given in PubChem BioAssay.
Potency and affinity values are given separately. Calls of active or inactive are those of the source. Unless noted, how the calls were made is not given here.

Biological target: Calcium-dependent protein kinase 1 (Plasmodium falciparum (isolate 3D7)) (UniProt P62344)
Test: PfCDPK1 kinase inhibitors, biochemical, TCAMS library (AID 1159585; cut-off not given, nearly all actives have IC50 up to about 0.98 µM;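 further: inhibitors leave more ATP so luminescence rises with inhibition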)
Conditions: recombinant PfCDPK1, Kinase-Glo ATP depletion luminescence

Sequence of Calcium-dependent protein kinase 1 (Plasmodium falciparum (isolate 3D7)) (P62344 whole entry, looked up): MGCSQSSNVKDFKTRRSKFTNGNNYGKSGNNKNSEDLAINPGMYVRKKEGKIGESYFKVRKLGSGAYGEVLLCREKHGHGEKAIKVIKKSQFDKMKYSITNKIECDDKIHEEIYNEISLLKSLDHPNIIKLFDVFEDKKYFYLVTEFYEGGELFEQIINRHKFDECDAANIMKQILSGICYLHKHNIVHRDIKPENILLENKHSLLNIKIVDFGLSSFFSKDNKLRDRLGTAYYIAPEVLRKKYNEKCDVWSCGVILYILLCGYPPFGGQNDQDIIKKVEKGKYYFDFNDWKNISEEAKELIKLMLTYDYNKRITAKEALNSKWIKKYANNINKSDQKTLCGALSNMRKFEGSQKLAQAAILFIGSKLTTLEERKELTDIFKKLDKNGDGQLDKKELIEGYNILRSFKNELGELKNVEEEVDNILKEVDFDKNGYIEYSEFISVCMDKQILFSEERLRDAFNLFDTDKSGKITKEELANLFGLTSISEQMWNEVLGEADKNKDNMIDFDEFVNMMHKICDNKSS

outcome, inactive:
Cc1nc2nc(N)nc(N)c2c(C)c1Cc1c(Cl)cccc1Cl
O=C(/C=C/c1ccc(Cl)c(Cl)c1)NCCCCCN1CCC(CCNC(=O)Cc2ccc(Cl)cc2)CC1
Cc1c(F)cc(C(=O)NC2CC2)cc1-c1ccc2c(cnn2S(=O)(=O)c2ccc(Cl)s2)c1
Cc1cccc2[nH]c(-c3ccc(-c4ccc(CN5CCC(C(N)=O)CC5)cc4)cc3)nc12
CC(Cc1ccc(NC(=O)c2ccc(CNCCCCc3ccccc3)cc2)cc1)NCCc1cccc(Cl)c1 (stereo unspecified)
NC1=NC(c2ccccc2)(c2ccccc2)C(=O)N1CCCCc1ccccn1
OCC(c1ccccc1)n1c(COc2ccc(Cl)cc2)nc2c(OCCCN3CCCCC3)cccc21 (stereo unspecified)

Biological target: Plasmodium falciparum protein kinase 6 (PK6, PF3D7_1337100) (UniProt Q8IDW1)
Test: PfPK6 kinase inhibitors, biochemical, TCAMS library (AID 1159586)
Conditions: recombinant PfPK6, Kinase-Glo ATP depletion luminescence

Sequence of Plasmodium falciparum protein kinase 6 (PK6, PF3D7_1337100) (Q8IDW1 1-305): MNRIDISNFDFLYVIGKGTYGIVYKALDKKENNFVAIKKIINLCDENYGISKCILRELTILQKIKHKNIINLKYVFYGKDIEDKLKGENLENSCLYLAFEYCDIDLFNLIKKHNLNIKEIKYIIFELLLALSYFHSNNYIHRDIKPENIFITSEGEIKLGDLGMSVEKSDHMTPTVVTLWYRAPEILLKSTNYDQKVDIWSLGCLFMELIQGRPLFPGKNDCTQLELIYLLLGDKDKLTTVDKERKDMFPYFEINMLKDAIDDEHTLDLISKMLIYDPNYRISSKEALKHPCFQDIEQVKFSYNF

outcome, inactive:
CN1CCCN(Cc2ccc(-c3cccc(NC(=O)c4ccc(C#N)cc4)c3)cc2)CC1
COc1ccc(C2CCN(C#N)C2)cc1OC1CCCC1 (stereo unspecified)
COc1cc2nc(N3CCN(C(=O)c4cccc(I)c4)CC3)nc(N)c2cc1OC
CN(CCNCc1ccc(-c2cccc(-c3nc4ccccc4[nH]3)c2)cc1)S(C)(=O)=O
COc1cccc2c(C)cc(NCc3ccc(Cl)cc3)nc12
CCOC(=O)c1[nH]c(-c2cccnc2)nc1NC(=S)NCc1ccccc1
CCOC(=O)c1cnc2c(OC)cc(OC)c(Cl)c2c1Nc1ccccc1
FC(F)(F)c1ccc2nc(-c3ccc(-c4ccc(CNCC5CCCO5)cc4)s3)[nH]c2c1 (stereo unspecified)
CCCCOP(=O)(OCCCC)C(=Cc1ccc(O)c2ccccc12)P(=O)(OCCCC)OCCCC
